For assay [1], the system named is Vero E6 infected with SARS-CoV-2. The experiment in a line: morphology score (similarity to uninfected cells); higher = more like uninfected cells. The conditions noted are these: 24 h.
For assay [2] the test system is unchanged. Kind of assay: SARS-CoV-2 infection rate relative to infected DMSO; higher = more infection, active = 60 or less. The conditions noted are these: 24 h.

This passage reports morphology score and SARS-CoV-2 infection rate results from the supplement of paper PMC13380429.

Each structure is given as a SMILES string.

The compound `COc1ccc(C(=O)c2ccccc2O)c(O)c1` [dioxybenzone] (0.833333 µM) came in with a morphology score in assay [1] of 0.165. The SARS-CoV-2 infection rate in assay [2] is 88% (inactive).
On the same counts, the results for `C[N+]12CCC(CC1)C(OC(=O)C(O)(c1ccccc1)c1ccccc1)C2` (stereo not drawn) [clidinium] (10 µM) are -0.064 and 95% (inactive).
On the same counts, the results for `CNC(=O)c1cccc(-c2ccc3c(N4CCOC[C@@H]4C)nc(N4CCOC[C@@H]4C)nc3n2)c1` (10 µM) are -0.219 and 108% (inactive).
As to `Nc1nc(=O)n([C@@H]2CS[C@H](CO)O2)cc1F` [emtricitabine] (10 µM), the morphology score in assay [1] stood at 0.154. Besides, the SARS-CoV-2 infection rate in assay [2] is 114% (inactive).
On the same counts, the results for `CC(=O)Nc1cccc(Nc2ncnc(N3CCC(OCc4ccc(OC(F)(F)F)cc4)CC3)n2)c1C` (10 µM) are 0.184 and 110% (inactive).
As for `NS(=O)(=O)c1cc2c(cc1Cl)N=C(CSCc1ccccc1)NS2(=O)=O` [benzthiazide] (10 µM), the morphology score in assay [1] is -0.187. The SARS-CoV-2 infection rate in assay [2] was 116% (inactive).
The corresponding values for `COc1cc(/C=C/C(N)=O)cc(OC)c1OC` [cintriamide] (10 µM) are -0.0883 and 110% (inactive).
On the same counts, the results for `Nc1nc(Nc2ccc(S(N)(=O)=O)cc2)nn1C(=O)c1c(F)cccc1F` (0.833333 µM) are -0.114 and 120% (inactive).
The corresponding values for `N[C@@H]1CCCN(c2c(/C=C3\SC(=O)NC3=O)cccc2-c2ccccc2)C1` (10 µM) are -0.0825 and 110% (inactive).
Consider `O=c1n(CC2CO2)c(=O)n(CC2CO2)c(=O)n1CC1CO1` (stereo not drawn) [teroxirone] (10 µM), for which the morphology score in assay [1] is -0.0418. The SARS-CoV-2 infection rate in assay [2] was 115% (inactive).
On the same counts, the results for `c1ccc2c(Oc3nc(Nc4ccc(N5CCOCC5)cc4)c4ncn(C5CCCCC5)c4n3)cccc2c1` [purmorphamine] (10 µM) are -0.227 and 113% (inactive).
The corresponding values for `O=C(O)[C@H](CC(=O)N1C[C@H]2CCCC[C@H]2C1)Cc1ccccc1` [mitiglinide] (10 µM) are 0.0871 and 108% (inactive).
Consider `O=C(O)C(O)C(O)C(=O)O` (stereo not drawn) [tartaric-acid] (10 µM), for which the morphology score in assay [1] was -0.0312. Further, in assay [2], the SARS-CoV-2 infection rate was 103% (inactive).
On the same counts, the results for `O=C1NC(=O)/C(=C/c2ccc3c(c2)OC(F)(F)O3)S1` (10 µM) are -0.0969 and 106% (inactive).
On the same counts, the results for `O=C(NN1C(=O)[C@@H]2[C@@H]3C=C[C@@H]([C@H]4C[C@@H]34)[C@@H]2C1=O)c1ccc(C(F)(F)F)cc1` [tecovirimat] (10 µM) are -0.108 and 102% (inactive).
On the same counts, the results for `Nc1nc2c(ncn2COCCO)c(=O)[nH]1` [acyclovir] (10 µM) are 0.109 and 104% (inactive).
On to `COc1nccnc1NS(=O)(=O)c1ccc(N)cc1` [sulfametopyrazine] (10 µM), for which, in assay [1], the morphology score was -0.162. In addition, the SARS-CoV-2 infection rate in assay [2] is 112% (inactive).
The corresponding values for `C=CCN1CC[C@]23c4c5ccc(O)c4O[C@H]2/C(=N/NC(=O)c2ccccc2)CC[C@@]3(O)[C@H]1C5` [naloxone-benzoylhydrazone] (10 µM) are 0.0722 and 110% (inactive).
On the same counts, the results for `Cl/C(=C\n1cncn1)c1ccc(Cl)cc1Cl` [loreclezole] (10 µM) are 0.0913 and 102% (inactive).
On the same counts, the results for `N#C/C(=C\c1cccn1S(=O)(=O)c1cccc([N+](=O)[O-])c1)S(=O)(=O)c1ccc(F)cc1` (10 µM) are -0.181 and 109% (inactive).
`NC(N)=Nc1nc(CSCCN/C=N/S(=O)(=O)c2ccc(Br)cc2)cs1` [ebrotidine] (10 µM) registered a morphology score in assay [1] of 0.0177. Further, in assay [2], the SARS-CoV-2 infection rate was 97% (inactive).
For the compound `Cc1ccc(CNc2ncnc3ccc(-c4ccc(CO)o4)cc23)o1` (10 µM), the morphology score in assay [1] worked out at 0.497. Besides, the SARS-CoV-2 infection rate in assay [2] was 106% (inactive).
For the compound `Cc1c(C)c(NCC(=O)N(C)C2CCN(Cc3ccc(C(N)=O)cc3)CC2)c(C)c(C)c1N` (10 µM), the morphology score in assay [1] was found to be 0.211. For the same compound, the SARS-CoV-2 infection rate in assay [2] is 91% (inactive).
Turning to `COc1cc2ncnc(Nc3ccc(F)c(Cl)c3)c2cc1OCCCN1CCOCC1` [gefitinib] (10 µM), the morphology score in assay [1] is -0.249. For the same compound, in assay [2], the SARS-CoV-2 infection rate was 112% (inactive).
The corresponding values for `CC(C)c1cc2c(cc1S(=O)(=O)O)[C@@]1(C)CCC[C@@](C)(C(=O)O)[C@@H]1CC2` [ecabet] (10 µM) are 0.0527 and 102% (inactive).
Take `N[C@@H](CCC(=O)N[C@@H](CS)C(=O)NCC(=O)O)C(=O)O` [glutathione] (10 µM): the morphology score in assay [1] is -0.0349. For the same compound, the SARS-CoV-2 infection rate in assay [2] is 108% (inactive).
The corresponding values for `O=C1NCCNC1c1cccs1` (stereo not drawn) [tenilsetam] (10 µM) are 0.095 and 106% (inactive).
The corresponding values for `O=C(Cn1ccnc1[N+](=O)[O-])NCc1ccccc1` [benznidazole] (10 µM) are 0.0566 and 112% (inactive).
`Nc1ccc(/N=N/c2ccccc2)c(N)n1` [phenazopyridine] (10 µM) showed a morphology score in assay [1] of 0.34. Besides, the SARS-CoV-2 infection rate in assay [2] is 87.5% (inactive).
